# Experimental data published in PubChem BioAssay (EPA / NIEHS).
# Activity calls are given as the source filed them. The calls were made as follows: active = hit-call score of the fitted dose curve at least 0.9, where 1 is the maximum; inactive = score below 0.9.
# Assay: BSK_LPS_SRB: Viability Assessment in the BioMAP Diversity Plus: LPS Assay (AID 2283079);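 also: measured one day after compound addition; fitted in both directions against DMSO so loss or gain of signal counts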
# Details: primary human HUVEC with PBMC
# Method: BSK_LPS is a cell-based, multiplexed-readout assay that uses umbilical vein endothelium and peripheral blood mononuclear cells, a human vascular primary cell co-culture, with measurements taken at 24 hours after chemical dosing in a 96-well plate.BSK_LPS_SRB is an assay component measured in the BSK_LPS assay. It measures 0.1% sulforhodamine related to cell death using Sulforhodamine staining technology.Data from the assay component BSK_LPS_SRB was analyzed into 1 assay endpoint. This assay endpoint, BSK_LPS_SRB, was analyzed with bidirectional fitting relative to DMSO as the negative control and baseline of activity. Using a type of viability reporter, gain or loss-of-signal activity can be used to understand changes in the signaling. Furthermore, this assay endpoint can be referred to as a primary readout, because this assay has produced multiple assay endpoints where this one serves a signaling function. To generalize the intended target to other relatable targets, this assay endpoint is annotated to the cell morphology intended target family, where the subfamily is cell conformation.
# The levels of cell surface (or secreted, indicated by the prefix "s") biomarker endpoints were measured by ELISA. Overt cytotoxicity to cells in confluent adherent cultures (all systems other than the BT system) was assessed by measuring total protein levels using sulforhodamine B (SRB) staining in parallel cultures at the time of biomarker measurements, indicated as SRB endpoints. For proliferation assays for adherent cell types, individual cell types are cultured at sub-confluence and relative cell numbers quantified by SRB staining at time points optimized for each system (48 h: 3C and CASM3C systems; 72 h: BT and HDF3CGF systems; 96 h: SAg system). SRB was performed by staining cells with 0.1% SRB after fixation with 10% TCA and reading wells at 560 nm.Viability and proliferation of PBMC (T cells) was quantified by Alamar Blue reduction for the SAg and BT systems. For PBMC viability (referred to as PBMC Cytotoxicity within the assay endpoint names), cells were plated (75,000/well in a 96-well plate) and then chemical samples added for 1 h before addition of activators, SEB and TSST-1 (20 ng/mL final concentration each). Cells were incubated for 90 h. Then, Alamar Blue (20 uL/well) (Invitrogen, Cat DAL1100) was added for 6 h, and the plates were read with a fluorescence microplate reader at 546/580 nm (excitation/emission). For PBMC proliferation, cells were plated and activated as above but incubated for only 16 h prior to addition of Alamar Blue. Plates were read after 6 h.
Structure (SMILES),outcome,AC50
CCCC(=NOCC)C1=C(O)CC(CC(C)SCC)CC1=O (stereo not given),inactive,–
CS(=O)(=O)c1ccc(C(=O)C2C(=O)CCCC2=O)c([N+](=O)[O-])c1,inactive,–
C=CCOC(=O)C(C)(C)OC(=O)c1cc(-n2c(=O)cc(C(F)(F)F)n(C)c2=O)ccc1Cl,inactive,–
COCC(C)N(C(=O)CCl)c1c(C)csc1C (stereo not given),inactive,–
COc1cc(OC)nc(NC(=O)NS(=O)(=O)c2ncccc2OCC(F)(F)F)n1,inactive,–
O=C(O)c1c(Cl)ccc2cc(Cl)cnc12,inactive,–
CC(C)Oc1cccc(NC(=O)c2ccccc2C(F)(F)F)c1,–,16.7 µM (active)
CCCCOCN(C(=O)CCl)c1c(CC)cccc1CC,–,29.2 µM (active)
CCCCC(C#N)(Cn1cncn1)c1ccc(Cl)cc1 (stereo not given),inactive,–
Nc1c(Cl)c(F)nc(OCC(=O)O)c1Cl,inactive,–
CCOc1cc(C(C)(C)C)ccc1C1COC(c2c(F)cccc2F)=N1 (stereo not given),–,26.2 µM (active)
Nc1c(Cl)c(Cl)nc(C(=O)O)c1Cl,inactive,–
O=P(O)(O)CCCl,inactive,–
CCOP(=O)(OCC)Oc1nc(Cl)c(Cl)cc1Cl,–,10.7 µM (active)
CN=C=S,inactive,–
CCNP(=S)(OC)O/C(C)=C/C(=O)OC(C)C (stereo not given),inactive,–
Cn1c(-c2ccccc2)cc(-c2ccccc2)[n+]1C,inactive,–
CCOc1nc(F)cc2nc(S(=O)(=O)Nc3c(Cl)cccc3Cl)nn12,inactive,–
COP(=O)(OC)O/C(C)=C/C(=O)N(C)C,inactive,–
N#CN=C1SCCN1Cc1ccc(Cl)nc1,inactive,–

Structure (SMILES),outcome,AC50
CCC(C)n1c(=O)[nH]c(C)c(Br)c1=O (stereo not given),inactive,–
CC(C)N1C(=O)c2ccccc2NS1(=O)=O,inactive,–
CNC(=O)Oc1cccc2ccccc12,–,13.3 µM (active)
CCOc1nc(C(Cl)(Cl)Cl)ns1,inactive,–
COC(=O)NS(=O)(=O)c1ccc(N)cc1,inactive,–
Cc1ccc(N=CN(C)C=Nc2ccc(C)cc2C)c(C)c1,–,31.7 µM (active)
Nc1cnn(-c2ccccc2)c(=O)c1Cl,inactive,–
CNC(=O)N(C)c1nnc(C(C)(C)C)s1,inactive,–
CCNC(=O)NC(=O)C(C#N)=NOC,inactive,–
Cc1cnc(C2=NC(C)(C(C)C)C(=O)N2)c(C(=O)O)c1 (stereo not given),inactive,–
O=C(Nc1ccccc1-c1ccc(Cl)cc1)c1cccnc1Cl,inactive,–
CCN(CC)C(=O)C(C)Oc1cccc2ccccc12 (stereo not given),inactive,–
CC(C)NC(=O)N1CC(=O)N(c2cc(Cl)cc(Cl)c2)C1=O,inactive,–
CCOP(=S)(OCC)Oc1nc(Cl)n(C(C)C)n1,inactive,–
CC1(C)CON(Cc2ccccc2Cl)C1=O,inactive,–
CN/C(=N\[N+](=O)[O-])NCc1cnc(Cl)s1,inactive,–
CC(C)N1C(=O)N(c2ccccc2)CSC1=NC(C)(C)C,–,34 µM (active)
CC(C)C1(C)N=C(c2ncccc2C(=O)O)NC1=O (stereo not given),inactive,–
CC(C)Nc1nc(Cl)nc(NC(C)C)n1,inactive,–
O=C1C2CC=CCC2C(=O)N1SC(Cl)(Cl)Cl (stereo not given),inactive,–
